Six compounds from PubChem BioAssay can be followed below.

Activity calls are given as the source filed them.

Test [1] concerns Plasmodium falciparum Sir2 (PF13_0152, Sir2A). Nature of the test: Plasmodium falciparum Sir2A binding compounds – biochemical, small-molecule microarray, 635 nm fluorescence, primary screen (AID 1098).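 Further: score merges spot fluorescence intensity with its signal-to-noise ratio.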 To be noted: fluorescence 635 nm, higher = more signal.
Test [2] in a line: probe aDKK1 binding to arrayed compounds – biochemical, biotinylated probe, 635/667 nm fluorescence, primary screen (AID 1099).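 Further: score merges 667nm spot fluorescence with signal to noise across triplicate slides.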 To be noted: small-molecule microarray, higher = more signal.
Test [3] in a line: probe aCHRDL2 binding to arrayed compounds – biochemical, biotinylated probe, 635/667 nm fluorescence, primary screen (AID 1100). As to conditions: small-molecule microarray, higher = more signal.
Test [4] can be described thus: change in splice reporter luminescence, either direction, cell-based, HEK293, spliceosome inhibition project, primary screen (AID 1101).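 Further: HEK293 cells carrying a splicing-competent luciferase reporter gene; test concentration not given here.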 To be noted: HEK293 splicing luciferase reporter, 24 h, higher = more signal, called active from +8 up or from −8 down.
Test [5] deals with Fibroblast growth factor 10 (Homo sapiens) (UniProt O15520). Nature of the test: compounds binding fibroblast growth factor 10 – biochemical, small-molecule microarray, 635 nm fluorescence, primary screen (AID 1102). To be noted: FGF10 binding, fluorescence 635 nm, higher = more signal.
Chain of Fibroblast growth factor 10 (Homo sapiens) (O15520 whole entry, looked up): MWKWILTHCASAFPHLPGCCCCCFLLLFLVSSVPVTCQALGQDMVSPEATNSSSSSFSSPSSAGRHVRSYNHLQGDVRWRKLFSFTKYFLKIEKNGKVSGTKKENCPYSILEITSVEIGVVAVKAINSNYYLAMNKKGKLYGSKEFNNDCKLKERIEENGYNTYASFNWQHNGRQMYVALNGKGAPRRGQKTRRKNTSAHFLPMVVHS
The test system of test [6] is glycogen synthase kinase-3 (GSK3A per assay name; protocol says GSK3B). In words: compounds binding glycogen synthase kinase-3 – biochemical, small-molecule microarray, 635 nm fluorescence, GSK3A, primary screen (AID 1103). Further: the record names both GSK3A and GSK3B. To be noted: fluorescence 635 nm, higher = more signal.
Test [7] has as its target Epidermal growth factor receptor (Homo sapiens) (UniProt P00533). In words: compounds binding epidermal growth factor receptor – biochemical, small-molecule microarray, 635 nm fluorescence, primary screen (AID 1104).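 Further: score merges 667 nm emission intensity with spot signal to noise over triplicate slides.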 As to conditions: EGFR binding, higher = more signal.
The target in test [8] is Follistatin-related protein 3 (Homo sapiens) (UniProt O95633). In words: compounds binding follistatin-related protein 3 – biochemical, small-molecule microarray, 635 nm fluorescence, primary screen (AID 1105).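 Further: score merges emission near 667 nm and signal to noise per printed spot across three slides.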 As to conditions: FSTL3 binding, higher = more signal.
Chain of Follistatin-related protein 3 (Homo sapiens) (O95633 whole entry, looked up): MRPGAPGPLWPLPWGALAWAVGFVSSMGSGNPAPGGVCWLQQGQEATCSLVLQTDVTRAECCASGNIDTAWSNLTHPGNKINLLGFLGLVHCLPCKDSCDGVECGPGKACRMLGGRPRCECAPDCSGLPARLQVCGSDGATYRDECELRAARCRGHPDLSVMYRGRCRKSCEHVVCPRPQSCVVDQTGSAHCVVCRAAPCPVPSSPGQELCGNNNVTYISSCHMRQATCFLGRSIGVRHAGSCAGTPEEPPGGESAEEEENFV
Test [9] concerns the target Dickkopf-related protein 1 (Homo sapiens) (UniProt O94907). In words: small molecules binding DKK1 protein – biochemical, small-molecule microarray, 635 nm fluorescence scan, primary screen (AID 1106).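 Further: score merges emission near 667 nm with signal to noise over three replicate slides.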 To be noted: higher = more signal.
In test [10] the test system is Inhibin beta A chain (activin A). Nature of the test: small molecules binding activin A – biochemical, small-molecule microarray, 635 nm fluorescence scan, primary screen (AID 1107).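 Further: mouse activin A protein probed at 4.33 µg/mL on printed slides; score merges bound-protein fluorescence near 667 nm with spot signal-to-noise.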 As to conditions: INHBA, higher = more signal.
The subject of test [11] is Human papillomavirus type 1a protein E7 (residues 44-93). In words: small molecules binding HPV E7 44-93 – biochemical, small-molecule microarray, residues 44-93, 635 nm fluorescence, primary screen (AID 1108).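 Further: E7 fragment applied at 1 µg/mL in TBST for 1 h at 4 C; score combines spot fluorescence with its signal to noise ratio.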 To be noted: fluorescence 635 nm, higher = more signal.
Test [12] is described as follows: hepatitis C replication reporter changes, two-sided – Huh7 cells, luciferase reporter, HCV replication inhibitor project, primary screen (AID 1109).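 Further: huh7 hepatoma cells harbouring a luciferase neomycin HCV replicon reporter; luciferase luminescence as measure of HCV replicon replication; test concentration not given here.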 To be noted: Huh7 HCV replicon luciferase reporter, 48 h; higher = more signal. (In general: In a reporter assay the amount or activity of a reporter protein is the signal.)
For test [13], the target named is Left-right determination factor 2 (Homo sapiens) (UniProt O00292). Nature of the test: small molecules binding LEFTY2 protein – biochemical, small-molecule microarray, 635 nm fluorescence scan, primary screen (AID 1110). To be noted: higher = more signal.
Chain of Left-right determination factor 2 (Homo sapiens) (O00292 whole entry, looked up): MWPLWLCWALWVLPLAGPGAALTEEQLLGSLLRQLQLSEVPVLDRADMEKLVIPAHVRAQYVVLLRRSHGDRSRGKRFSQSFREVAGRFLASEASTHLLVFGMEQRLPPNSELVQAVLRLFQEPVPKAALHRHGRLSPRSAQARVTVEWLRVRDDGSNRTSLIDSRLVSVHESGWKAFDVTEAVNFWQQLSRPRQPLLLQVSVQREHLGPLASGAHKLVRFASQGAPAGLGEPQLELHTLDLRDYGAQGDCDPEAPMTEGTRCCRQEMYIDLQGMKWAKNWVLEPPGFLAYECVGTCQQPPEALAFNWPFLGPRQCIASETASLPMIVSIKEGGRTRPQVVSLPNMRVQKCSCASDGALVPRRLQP
For test [14], the target named is Calmodulin-1 (Homo sapiens) (UniProt P0DP23). Nature of the test: small molecules binding calmodulin-1 with EGTA – biochemical, small-molecule microarray, Cy5-labelled CALM1, profiling panel (AID 1111).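 Further: labelled calmodulin applied in Tris saline Tween buffer holding calcium plus EGTA and DTT.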 To be noted: Cy5-CALM1 binding fluorescence, higher = more signal.
For test [15] the target is unchanged. Nature of the test: small molecules binding Ca-loaded calmodulin-1 – biochemical, small-molecule microarray, Cy5-labelled CALM1, plus calcium, artefact control for SMM control-protein annotation, profiling panel (AID 1112).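 Further: score merges spot fluorescence with signal to noise from triplicate slides.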 As to conditions: Cy5-CALM1 binding fluorescence, higher = more signal.
Test [16] is described as follows: probe aWnt5a binding to arrayed compounds – biochemical, biotinylated probe, 635/667 nm fluorescence, primary screen (AID 1113).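 Further: score merges 667 nm fluorescence intensity with signal-to-noise per printed feature.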 As to conditions: small-molecule microarray, higher = more signal.
Test [17] in a line: probe aShh binding to arrayed compounds – biochemical, biotinylated probe, 635/667 nm fluorescence, primary screen (AID 1114).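 Further: probe is biotin-labelled aShh protein from a stem cell growth factor screen; measures binding of labelled protein to compounds printed on the slide; score merges feature fluorescence at 667 nm with signal-to-noise.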 To be noted: small-molecule microarray, higher = more signal.
Test [18] can be described thus: probe aNog binding to arrayed compounds – biochemical, biotinylated probe, 635/667 nm fluorescence, primary screen (AID 1115).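 Further: probe is biotinylated aNog protein used at 0.15 µg/mL for 1 h at 4 C; z-score combines 667 nm fluorescence of each spot with its signal to noise.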 As to conditions: small-molecule microarray, higher = more signal.
The target of test [19] is Torsin-1A-interacting protein 1 (Homo sapiens) (UniProt Q5JTV8). In words: compound microarray binding of lysate hLAP1 – cell lysate, small-molecule microarray, COS7 lysate, 635/667 nm fluorescence, primary screen (AID 1116). To be noted: 635 nm fluorescence, higher = more signal.
Chain of Torsin-1A-interacting protein 1 (Homo sapiens) (Q5JTV8 whole entry, looked up): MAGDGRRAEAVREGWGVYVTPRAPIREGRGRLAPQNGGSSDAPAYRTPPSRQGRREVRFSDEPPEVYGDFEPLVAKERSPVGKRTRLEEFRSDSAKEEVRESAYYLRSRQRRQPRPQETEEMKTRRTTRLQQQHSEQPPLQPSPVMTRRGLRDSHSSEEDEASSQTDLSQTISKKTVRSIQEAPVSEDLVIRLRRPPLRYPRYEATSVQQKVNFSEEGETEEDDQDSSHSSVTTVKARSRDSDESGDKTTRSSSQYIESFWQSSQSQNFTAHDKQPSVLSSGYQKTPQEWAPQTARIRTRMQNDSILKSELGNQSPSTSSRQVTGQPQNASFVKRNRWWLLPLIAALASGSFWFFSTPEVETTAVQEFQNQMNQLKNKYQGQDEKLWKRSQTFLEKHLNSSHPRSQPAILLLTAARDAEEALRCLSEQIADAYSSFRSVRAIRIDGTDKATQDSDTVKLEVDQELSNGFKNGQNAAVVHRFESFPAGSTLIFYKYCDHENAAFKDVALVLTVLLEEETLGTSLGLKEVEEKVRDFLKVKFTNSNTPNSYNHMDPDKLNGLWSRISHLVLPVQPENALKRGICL
For test [20], the target named is Alpha-bungarotoxin (Bungarus multicinctus) (UniProt P60615). Nature of the test: compounds binding labelled alpha-BTX control protein – biochemical, small-molecule microarray, Alexa647 label, 635/667 nm fluorescence, artefact control for SMM control protein annotation, profiling panel (AID 1117). As to conditions: alpha-BTX-A647 binding fluorescence, higher = more signal.
Chain of Alpha-bungarotoxin (Bungarus multicinctus) (P60615 whole entry, looked up): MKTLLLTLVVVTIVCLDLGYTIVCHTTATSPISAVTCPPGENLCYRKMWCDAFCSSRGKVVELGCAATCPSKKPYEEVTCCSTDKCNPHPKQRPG

Chain of Dickkopf-related protein 1 (Homo sapiens) (O94907 whole entry, looked up): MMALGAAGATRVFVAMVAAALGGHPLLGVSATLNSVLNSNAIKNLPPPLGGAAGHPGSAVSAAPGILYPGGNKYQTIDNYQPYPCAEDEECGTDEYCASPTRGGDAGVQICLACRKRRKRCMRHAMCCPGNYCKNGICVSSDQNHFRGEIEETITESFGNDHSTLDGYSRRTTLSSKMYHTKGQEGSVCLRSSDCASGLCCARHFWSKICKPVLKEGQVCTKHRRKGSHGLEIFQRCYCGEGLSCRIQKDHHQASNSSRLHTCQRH
Chain of Epidermal growth factor receptor (Homo sapiens) (P00533 whole entry, looked up): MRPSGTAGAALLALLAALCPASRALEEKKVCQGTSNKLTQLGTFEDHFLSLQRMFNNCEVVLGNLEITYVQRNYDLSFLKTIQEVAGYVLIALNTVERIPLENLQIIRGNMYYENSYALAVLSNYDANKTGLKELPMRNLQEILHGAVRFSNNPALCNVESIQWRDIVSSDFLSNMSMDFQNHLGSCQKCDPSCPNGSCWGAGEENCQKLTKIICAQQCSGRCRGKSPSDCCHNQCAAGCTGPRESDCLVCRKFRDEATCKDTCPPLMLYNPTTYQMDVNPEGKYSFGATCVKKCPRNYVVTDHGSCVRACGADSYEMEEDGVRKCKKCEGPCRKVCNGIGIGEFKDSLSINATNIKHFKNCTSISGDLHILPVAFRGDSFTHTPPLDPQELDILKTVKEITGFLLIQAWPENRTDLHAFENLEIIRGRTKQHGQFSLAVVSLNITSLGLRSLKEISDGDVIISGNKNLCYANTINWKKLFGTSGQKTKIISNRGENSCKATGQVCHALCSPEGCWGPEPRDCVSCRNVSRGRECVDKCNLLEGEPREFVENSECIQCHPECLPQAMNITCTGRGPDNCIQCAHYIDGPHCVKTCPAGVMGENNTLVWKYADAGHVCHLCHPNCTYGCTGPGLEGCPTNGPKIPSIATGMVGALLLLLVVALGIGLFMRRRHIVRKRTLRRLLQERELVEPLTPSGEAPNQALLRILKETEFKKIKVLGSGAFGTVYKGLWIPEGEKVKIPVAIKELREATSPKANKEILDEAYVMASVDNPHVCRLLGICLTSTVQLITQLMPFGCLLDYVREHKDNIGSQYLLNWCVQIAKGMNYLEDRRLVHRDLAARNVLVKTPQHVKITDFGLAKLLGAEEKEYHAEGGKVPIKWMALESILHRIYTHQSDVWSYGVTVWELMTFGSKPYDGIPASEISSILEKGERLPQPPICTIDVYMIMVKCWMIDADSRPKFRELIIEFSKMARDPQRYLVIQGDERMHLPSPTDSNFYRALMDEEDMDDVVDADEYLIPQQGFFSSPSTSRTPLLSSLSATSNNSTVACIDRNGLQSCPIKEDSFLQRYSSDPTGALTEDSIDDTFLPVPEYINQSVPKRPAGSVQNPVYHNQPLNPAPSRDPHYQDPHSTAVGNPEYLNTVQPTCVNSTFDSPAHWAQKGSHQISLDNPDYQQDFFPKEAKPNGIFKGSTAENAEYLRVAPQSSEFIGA

Turning to `O=C1C[C@@H](O)[C@@H](O)[C@@H]2[C@@H]3C(=O)N(C4CCCCC4)C(=O)[C@@H]3CC[C@H]12`, the composite z-score in test [1] was 0.523; in test [2], -0.376; in [3], -0.711; in test [5], 0.438; in [6], 0.919; in test [7], 0.634. The composite z-score in [8] is 0.553; in test [9], 0.718; in test [10], -0.294; in test [11], 0.717; in [13], 0.456; in [14] it was -0.0292. Besides, the composite z-score in test [15] is -0.57; in test [16], -0.114; in test [17], -0.309; in test [18] it was 0.0051; in test [19], 0.473; in test [20], -0.0214. For the same compound, the z-score in test [4] is 0.804 (inactive); in test [12] it was -0.0951.

For the compound `COC(=O)[C@@]1(Cc2ccc(OC)cc2)[C@H]2c3cc(C(=O)N4CCCC4)n(Cc4cc(F)c(F)c(F)c4)c3C[C@H]2CN1C(=O)c1ccccc1`, the composite z-score in [1] was 1.08; in test [2], 2.47; in test [3] it was 1.59; in test [5], 1.15; in test [6], 1.3; in [7] it was 1.12. Also, the composite z-score in test [8] is 1.32; in [9] it was -0.279; in [10] it was 0.835; in [11], 1.37; in test [13], 0.342; in [14] it was 2.69. Besides, the composite z-score in [15] turned out to be 1.59; in test [16], 1.11; in test [17] it was 2.22; in test [18], 1.07; in [19], 1.52; in [20], 2.06. The values for the z-score in [4] and in [12] were -1.28 (inactive) and 0.323, respectively.

For the compound `CO[C@@H]1COC(=O)[C@@H]2CCCN2C(=O)[C@@H](C)COC(=O)[C@H](COCc2ccccc2)NC(=O)CC=C[C@H]1C`, the composite z-score was 0.385 in test [1]; -0.559 in test [2]; -0.664 in test [3]; 0.613 in test [5]; 0.575 in test [6]; 0.239 in [7]. In addition, the composite z-score was 0.478 in test [8]; 0.356 in [9]; -0.235 in test [10]; 0.929 in [11]; 0.39 in test [13]; -0.142 in [14]. The composite z-score in test [15] was -0.713; in test [16], -0.0748; in test [17], 0.0941; in test [18], -0.111; in test [19] it was 0.142; in test [20], 0.199. Also, the z-score is -0.425 (inactive) in test [4] and 0.323 in [12].

For the compound `CO[C@@H]1COC(=O)CC=C[C@@H](C)COC(=O)[C@H](COCc2ccccc2)NC(=O)CC=C[C@H]1C`, the composite z-score was 1.49 in test [1]; -0.526 in test [2]; -1.31 in test [3]; 0.285 in [5]; 0.19 in test [6]; 0.912 in test [7]. In addition, the composite z-score in test [8] is 1.23; in test [9], 1.64; in test [10] it was 1.63; in test [11], -0.956; in test [13] it was 1.02; in test [14], -0.838. Besides, the composite z-score in [15] is -1.28; in [16] it was -0.0721; in test [17], 0.0278; in test [18] it was -0.298; in test [19], 0.325; in test [20], -0.397. The z-score in test [4] was -0.912 (inactive); in test [12] it was -0.151.

Turning to `COC(=O)CC=C[C@@H](C)[C@@H](C=NO[C@@H](C)c1cc(-c2c(C)cc(C)cc2C)no1)OC`, the composite z-score in test [1] is -0.677; in test [2] it was 0.237; in [3], 1.07; in [5], -1.72; in [6], -1.19; in [7], -1.81. Moreover, the composite z-score in test [8] was -1.67; in test [9], -2.42; in test [10], -0.2; in test [11], -1.29; in [13] it was -0.627; in [14], -0.908. Besides, the composite z-score was -1.48 in [15]; -0.295 in [16]; -0.2 in test [17]; 0.531 in [18]; -1.75 in test [19]; -1.11 in test [20]. The z-score in test [4] was -1.2 (inactive); in test [12], -0.378.

In the case of `COc1ccc([Si](C)(C)[C@H]2[C@H](CC(=O)N3CCC[C@H]3CO)O[C@@]3(C(=O)N(Cc4cccc(N5C(=O)COc6ccccc65)c4)c4ccccc43)[C@@H]2C)cc1`, the composite z-score in test [1] is 1.21; in [2] it was -0.248; in test [3], -0.364; in [5], 0.369; in test [6], 0.803; in [7], 0.771. In addition, the composite z-score was 0.959 in test [8]; 0.519 in [9]; 0.572 in test [10]; 1.08 in test [11]; 0.805 in test [13]; 1.36 in [14]. Also, the composite z-score in test [15] was 0.487; in [16], 0.0556; in test [17], -0.17; in [18], 0.274; in [19] it was 1.16; in [20], -0.654. In addition, the z-score in test [4] is -0.867 (inactive); in [12], -2.51.
